Screening results: PubChem BioAssay, several laboratories
Sampled rows, rich in hits. Any-hit rate of the full collection: about 1.4%.
FadD28 binding – M. tuberculosis FadD28 bisubstrate binding inhibition. FadD28 bisubstrate probe binding, fluorescence polarization. inhibition, % at 12.5 µM. 0.22% of 360,000 active; in the data active = inhibition above about 8.5%, passing the limit was not always enough; inconclusive = no clear call, values can overlap the other calls
Vc quorum ag – induces V. cholerae light production without autoinducers; V. cholerae BH1578 lux reporter, luminescence, 6 h; activation, % at 18.7 µM; 0.16% of 350,000 active; AID 588436; in the data active = activation mostly above about 9.7%, no sharp cut-off; inconclusive = no clear call, values can overlap the other calls; inactive = mostly below about 3.7%
PrPC surface inh – inhibitors of human cell surface prion protein PrPC; TR-FRET read-out; 0.43% of 370,000 active; inhibition, % at 13.8 µM; AID 720596; P04156; in the data active = inhibition above about 24%
PrP UTR inh – inhibition of PrP 5' UTR reporter expression. cell-based PrP 5' UTR mRNA reporter, plate reader. inhibition, % (test concentration not listed). 0.35% of 340,000 active; in the data active = inhibition above about 52%
PriA SSB inh – K. pneumoniae PriA-SSBct interaction inhibition | AlphaScreen SSBct-PriA binding, biotinylated peptide | inhibition, % at 33 µM | 0.6% of 430,000 active; in the data active = inhibition mostly above about 37%, no sharp cut-off; inactive = mostly below about 20%
PrP UTR cherry – prion 5' UTR mRNA inhibition, cherry-pick retest | shares compounds with PrP UTR inh | cell-based prion protein 5' UTR reporter, plate reader | inhibition, % at 2.5 µM | 48% of 1,100 active | AID 504592; in the data active = inhibition above about 54%; inconclusive = no clear call, values can overlap the other calls
Numbers stand for hits; 0 = inactive; ? = inconclusive; - = not tested or not shown.

SMILES | FadD28 binding | Vc quorum ag | PrPC surface inh | PrP UTR inh | PriA SSB inh | PrP UTR cherry
CCN(CC)C(=S)Nc1ccc(OC)cc1 | 0 | 0 | 0 | 55 | 0 | 0
CS(=O)(=O)N1CCN(C(=O)Cc2cc(=O)[nH]c(SCc3ccccc3)n2)CC1 | - | - | - | - | 0 | -
Cn1cccc1/C=C(/C#N)c1ccc(F)cc1 | 0 | 0 | 0 | 80 | 0 | 0
O=C1c2cccc3cc([N+](=O)[O-])cc(c23)C(=O)N1CCN1CCCC1 | 0 | 0 | 0 | 90 | 0 | 82
COc1ccc2cc(C(N)=O)/c(=N\NC(=O)c3ccccc3)oc2c1 | 0 | 0 | 0 | 53 | - | 0
COc1ccccc1C(=O)Nc1nc2ccccc2s1 | 0 | 0 | 0 | 92 | 0 | 93
Cc1nc2c(-c3ccc(F)cc3)cnn2c(N)c1-c1ccccc1 | 0 | 0 | 0 | 68 | 0 | 0
Cc1ccc2nc(-c3ccccc3)nn2c1 | 0 | 0 | 0 | 61 | 0 | ?
O=C(NCCc1ccc(Cl)cc1)c1ccc2c(=O)[nH]c3c(C(=O)NCC4CCCO4)sc(=S)n3c2c1 (stereo unspecified) | - | - | 0 | - | - | -
CCOC(=O)c1c(C)[nH]c(C(=O)NC2CCSc3ccccc32)c1C (stereo unspecified) | - | - | - | - | 0 | -
COc1ccc(N2CCN(CCNC(=O)C34CC5CC(CC(C5)C3)C4)CC2)cc1 | - | - | - | - | 0 | -
N=C(N)SCCc1cccc(CCSC(=N)N)c1 | 0 | 0 | 0 | 70.5 | 0 | 0
N#CC1=C2N=C(N)c3ccccc3N2C2=C(C(=O)CCC2)C1c1cccc(Cl)c1 (stereo unspecified) | 0 | 0 | 0 | 70 | 0 | 0
CC[C@@H](C)[C@H](C(CC(=O)N1CCCC1[C@@H](OC)[C@H](C)C(=O)N[C@H](Cc1ccccc1)c1nccs1)OC)N(C)C(=O)[C@H](NC(=O)[C@@H](C(C)C)N(C)C)C(C)C (stereo partly specified) | 0 | 0 | 0 | 56 | 0 | 92
Cc1n[nH]c(C)c1S(=O)(=O)N1CCCC(C(=O)NCc2ccc(F)cc2)C1 (stereo unspecified) | 0 | 0 | 0 | 84 | 0 | 0
Cc1ccc(CN2C(=O)S/C(=C\c3ccccc3OCC(=O)O)C2=O)cc1 | 0 | 0 | 0 | 81 | 0 | 0
COc1ccc(NC2Oc3cc4c(cc3C(c3cc(OC)c(OC)c(OC)c3)C2C)OCO4)cc1 (stereo unspecified) | 0 | 0 | 0 | 61 | 0 | 0
Cc1cccc(OC2CCN(C(=O)CCC(=O)c3ccc(Cl)cc3)CC2)n1 | - | - | - | - | 0 | -
CNC(=O)Oc1ccc(-c2cn3cc(C)ccc3n2)cc1 | 0 | 0 | 0 | 57 | 0 | 54
Cc1cc(/C=N/Nc2ncnc(N)c2[N+](=O)[O-])c(C)n1-c1ccccc1 | 0 | 0 | 0 | 77.4 | 0 | 78.2
O=C(NCCCN1CCN(c2ccccc2)CC1)C1CCCC1 | - | - | - | - | 0 | -
Cc1nonc1NC(=O)CSc1nc(CCC2CCCC2)nc2ccccc12 | 0 | 0 | 0 | 0 | 0 | -
CCn1c(SCC(=O)Nc2cc(C)on2)nnc1-c1cccc(C)c1 | - | 0 | 0 | 0 | 0 | -
COc1ccc2c(=O)cc(-c3cccnc3)oc2c1OC | 0 | 0 | 0 | 54 | 0 | 0
O=[N+]([O-])c1ccc(O)c(/C=N/Nc2ccccn2)c1 | 0 | 0 | 0 | 54 | - | 58
SMILES | FadD28 binding | Vc quorum ag | PrPC surface inh | PrP UTR inh | PriA SSB inh | PrP UTR cherry
CO/N=C/c1ccc(Sc2ccccc2)c([N+](=O)[O-])c1 | 0 | - | 0 | 0 | - | -
CCN(CC)S(=O)(=O)c1ccc2c3c(cccc13)C(=O)N2C(=O)c1cccs1 | - | - | - | - | 0 | -
O=C(c1ccc(Cl)cc1)N1N=C(c2ccc(Br)cc2)C[C@H]1c1nc2ccccc2[nH]1 | - | - | - | - | 0 | -
O=C(Cc1cccs1)NCCn1ncc2c(N3CCCC3)ncnc21 | - | - | - | - | 0 | -
COC(=O)c1ccc(CCc2cc(O)c(Br)cc2O)cc1 | 0 | 0 | 0 | 87 | 0 | 0
CCN(CC)c1ccc(-c2nn3c(-c4n[nH]c5c4CCC5)nnc3s2)cc1 | 0 | 0 | 0 | 74 | 0 | 84
CCOc1ccc(C(=O)O/N=C(\N)c2ccccn2)cc1 | 0 | 0 | 0 | 84 | 0 | 92
CCN(CC)C(=O)C1CCCN(c2ccc([N+](=O)[O-])cc2[N+](=O)[O-])C1 (stereo unspecified) | 0 | 0 | 0 | 70.4 | 0 | 0
CC(Oc1cccc(F)c1)C(=O)NCCCn1nc(-c2ccccc2)ccc1=O (stereo unspecified) | - | - | - | - | 0 | -
COc1ccc(OC)c(-c2nnc3n2N=C(c2ccc(OC)c(OC)c2)CS3)c1 | 0 | 0 | 0 | 56 | 0 | 83
CCc1nc2ccccc2c(C(=O)OCC(=O)Nc2ccc(S(=O)(=O)N3CCOCC3)cc2)c1C | 0 | 0 | 0 | 0 | 0 | -
Cc1cc(C(=O)CSc2nnc3scc(-c4ccccc4)n23)c(C)n1-c1cc(F)ccc1F | - | - | - | - | 0 | -
Cc1noc(C)c1CC(=O)NCC1CCN(C(=O)c2ccoc2)CC1 | - | - | - | - | 0 | -
COC(=O)c1sccc1NC(=O)C1C2C=CC(C2)C1C(=O)O (stereo unspecified) | 0 | 0 | 0 | 0 | 0 | -
CC(C)NC(=O)CSc1nc(Cc2ccccc2)nc2ccccc12 | 0 | 0 | 0 | 0 | 0 | -
CC1(C)Oc2cc3oc(-c4cc(O)cc(O)c4)cc3cc2CC1O (stereo unspecified) | ? | 0 | 0 | 70.7 | 0 | ?
O=C(NCc1ccccc1Cl)c1ccc[nH]1 | 0 | 0 | 0 | 77 | 0 | 0
CN(C)S(=O)(=O)c1ccc(C(=O)NCC2CC2(Cl)Cl)cc1 (stereo unspecified) | 0 | 0 | 0 | 63 | 0 | 0
Cn1c(=N)n(CC(=O)c2ccc(Cl)c(Cl)c2)c2ccccc21 | 0 | 0 | 0 | 61 | 0 | 0
Cc1ccc(SC(C)c2nc(-c3ccccc3)no2)cc1 (stereo unspecified) | 0 | 0 | 0 | 75 | 0 | 0
CC1(C)Cc2cccc(OCCCS(N)(=O)=O)c2O1 | - | - | - | - | 0 | -
CCN1C=C(C(=O)c2ccccc2)C(=O)CC1 | 0 | 0 | 0 | 61 | 0 | 0
O=C(N/N=C/c1cc(Br)c(O)c(Br)c1)c1cccnc1 | 0 | 0 | 0 | 0 | - | -
O=C(Nc1ccc([N+](=O)[O-])cc1)C(=O)Nc1cccc(C(=O)O)c1 | 0 | 0 | 0 | 88 | 0 | 92
Cn1c(SCC(=O)Nc2ccccc2F)nnc1-c1ccc(=O)n(C)c1 | - | - | - | - | 0 | -
SMILES | FadD28 binding | Vc quorum ag | PrPC surface inh | PrP UTR inh | PriA SSB inh | PrP UTR cherry
Cc1ccc2nc(-c3ccc4c(c3)OCCO4)cn2c1 | 0 | 0 | 0 | 89 | 0 | 79
Cc1cc(C(=O)Nc2nnc(-c3cccc(S(C)(=O)=O)c3)o2)on1 | - | - | - | - | 0 | -
COC(=O)c1ccc(Cn2cc(C(F)(F)F)ccc2=O)cc1 | 0 | 0 | 0 | 0 | 0 | -
COc1ccc(C(=O)Nc2nc3ccccc3s2)c(OC)c1 | 0 | 0 | 0 | 95 | 0 | 95
O=C(NC1CCCCCCC1)c1cnccn1 | 0 | 0 | 0 | 0 | 0 | -
COc1cccc(N=Nc2ccc3ccccc3c2O)c1 | 0 | 0 | 0 | 0 | 0 | -
CNc1nc2c(C)cccn2c(=O)c1C=NCc1ccccc1 | 0 | 0 | 0 | 78.4 | 0 | 0
C=CCn1c(Cc2cccs2)nnc1SCC(=O)Nc1cccc2ccccc12 | - | - | 0 | - | - | -
